# According to PMC7862700, “An all-to-all approach to the identification of sequence-specific readers for epigenetic DNA modifications on cytosine”:
# Assays:
# Experiment in all cases: DAPPL (digital affinity profiling via proximity ligation, sequencing); 10 mM Tris-HCl pH 7.5, 50 mM NaCl, 1 mM DTT, 4% glycerol, room temperature, 30 min; GST-TFs on glutathione beads, 16-mer random dsDNA library, 0.1% formaldehyde crosslink after washing; high values mean tight binding
# FLI1 = target: T1, FLI1 (Homo sapiens, UniProt Q01543 1-452); details: protein: recombinant; tags: N-terminal GST; dsDNA, one strand shown
# T1 sequence: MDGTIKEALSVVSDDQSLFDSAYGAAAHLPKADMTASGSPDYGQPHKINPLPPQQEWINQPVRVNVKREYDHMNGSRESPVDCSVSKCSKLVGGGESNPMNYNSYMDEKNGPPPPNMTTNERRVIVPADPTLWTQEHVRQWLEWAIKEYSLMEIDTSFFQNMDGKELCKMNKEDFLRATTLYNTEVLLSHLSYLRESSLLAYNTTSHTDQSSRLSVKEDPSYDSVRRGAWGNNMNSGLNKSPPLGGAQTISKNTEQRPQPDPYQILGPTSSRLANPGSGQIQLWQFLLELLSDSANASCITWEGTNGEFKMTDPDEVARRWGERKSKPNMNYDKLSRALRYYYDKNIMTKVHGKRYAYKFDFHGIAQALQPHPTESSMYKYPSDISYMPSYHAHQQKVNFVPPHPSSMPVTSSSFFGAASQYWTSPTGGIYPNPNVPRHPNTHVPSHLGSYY
# How it was run: (§1)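 A tag-only sample was pooled with DNA-barcoded human transcription factors that had been expressed in yeast as GST fusions and captured on glutathione beads. The pools were incubated for 30 min at room temperature with 200 nmole of a random double-stranded 16-mer DNA library in Tris/NaCl/DTT/glycerol buffer, then washed, crosslinked with 0.1% formaldehyde, proximity-ligated (BsaI/T4 ligase, 1 h, 37 °C), PCR-amplified and sequenced on an Illumina NextSeq500. Binding signal is each hexamer's read frequency for a factor divided by its frequency for the tag-only sample.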
# ELK1 = target: T2, ELK1 (Homo sapiens, UniProt P19419 1-428); details: protein: recombinant; tags: N-terminal GST; dsDNA, one strand shown
# T2 sequence: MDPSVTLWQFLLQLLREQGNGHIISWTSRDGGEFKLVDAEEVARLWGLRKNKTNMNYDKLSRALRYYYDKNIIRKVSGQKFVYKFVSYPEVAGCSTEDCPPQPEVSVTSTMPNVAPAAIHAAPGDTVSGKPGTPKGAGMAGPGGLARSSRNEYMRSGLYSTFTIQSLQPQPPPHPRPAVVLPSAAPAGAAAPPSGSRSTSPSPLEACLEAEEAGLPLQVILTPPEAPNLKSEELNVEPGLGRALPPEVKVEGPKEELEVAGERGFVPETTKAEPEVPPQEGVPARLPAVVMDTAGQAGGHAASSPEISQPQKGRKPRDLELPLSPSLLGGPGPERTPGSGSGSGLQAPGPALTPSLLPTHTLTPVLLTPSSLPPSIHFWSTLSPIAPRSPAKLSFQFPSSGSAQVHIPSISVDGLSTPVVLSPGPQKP
# How it was run: as §1
# GABPA = target: T3, GABPA (Homo sapiens, UniProt Q06546 1-454); details: protein: recombinant; tags: N-terminal GST; dsDNA, one strand shown
# T3 sequence: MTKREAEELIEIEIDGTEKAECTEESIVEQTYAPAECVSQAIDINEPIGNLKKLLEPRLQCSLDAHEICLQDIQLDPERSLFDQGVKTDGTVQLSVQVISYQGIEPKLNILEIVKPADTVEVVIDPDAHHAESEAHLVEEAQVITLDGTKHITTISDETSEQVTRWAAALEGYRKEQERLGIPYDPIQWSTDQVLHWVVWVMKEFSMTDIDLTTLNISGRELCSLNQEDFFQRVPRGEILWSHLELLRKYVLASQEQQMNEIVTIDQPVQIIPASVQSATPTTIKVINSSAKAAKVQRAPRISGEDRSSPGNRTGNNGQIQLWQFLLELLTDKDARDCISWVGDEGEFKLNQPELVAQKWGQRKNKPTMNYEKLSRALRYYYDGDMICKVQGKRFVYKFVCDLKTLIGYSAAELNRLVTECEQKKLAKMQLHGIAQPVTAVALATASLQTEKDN
# How it was run: as §1
# ERG = target: T4, ERG (Homo sapiens, UniProt P11308 1-479); details: protein: recombinant; tags: N-terminal GST; dsDNA, one strand shown
# T4 sequence: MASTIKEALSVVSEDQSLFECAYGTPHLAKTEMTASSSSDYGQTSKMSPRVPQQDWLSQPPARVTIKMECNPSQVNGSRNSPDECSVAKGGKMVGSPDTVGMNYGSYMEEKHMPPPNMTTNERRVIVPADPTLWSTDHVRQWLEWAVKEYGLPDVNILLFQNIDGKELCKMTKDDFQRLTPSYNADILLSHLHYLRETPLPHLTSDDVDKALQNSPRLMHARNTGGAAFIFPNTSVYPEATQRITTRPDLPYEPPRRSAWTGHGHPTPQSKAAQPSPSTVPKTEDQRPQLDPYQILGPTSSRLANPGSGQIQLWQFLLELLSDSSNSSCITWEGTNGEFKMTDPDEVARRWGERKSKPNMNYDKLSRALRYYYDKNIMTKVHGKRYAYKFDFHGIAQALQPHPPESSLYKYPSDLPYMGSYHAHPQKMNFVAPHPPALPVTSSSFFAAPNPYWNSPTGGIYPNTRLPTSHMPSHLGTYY
# How it was run: as §1
# ELF1 = ELF1 (Homo sapiens, UniProt P32519 1-619); details: protein: recombinant; tags: N-terminal GST; dsDNA, one strand shown
# How it was run: as §1
# EHF = target: T5, EHF (Homo sapiens, UniProt Q9NZC4 1-300); details: protein: recombinant; tags: N-terminal GST; dsDNA, one strand shown
# T5 sequence: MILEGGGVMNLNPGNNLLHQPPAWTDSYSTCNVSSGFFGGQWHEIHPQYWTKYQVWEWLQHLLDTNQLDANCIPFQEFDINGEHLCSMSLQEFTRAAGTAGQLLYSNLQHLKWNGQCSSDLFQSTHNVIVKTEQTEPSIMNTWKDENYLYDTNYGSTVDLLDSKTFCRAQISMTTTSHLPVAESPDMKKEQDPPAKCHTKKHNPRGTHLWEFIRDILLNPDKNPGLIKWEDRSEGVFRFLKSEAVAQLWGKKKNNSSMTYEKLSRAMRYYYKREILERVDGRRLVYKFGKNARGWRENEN
# How it was run: as §1
# SPI1 = SPI1 (Homo sapiens, UniProt P17947 1-270); details: protein: recombinant; tags: N-terminal GST; dsDNA, one strand shown
# How it was run: as §1
# SPIB = SPIB (Homo sapiens, UniProt Q01892 1-262); details: protein: recombinant; tags: N-terminal GST; dsDNA, one strand shown
# How it was run: as §1
# ELK3 = target: T6, ELK3 (Homo sapiens, UniProt P41970 1-407); details: protein: recombinant; tags: N-terminal GST; dsDNA, one strand shown
# T6 sequence: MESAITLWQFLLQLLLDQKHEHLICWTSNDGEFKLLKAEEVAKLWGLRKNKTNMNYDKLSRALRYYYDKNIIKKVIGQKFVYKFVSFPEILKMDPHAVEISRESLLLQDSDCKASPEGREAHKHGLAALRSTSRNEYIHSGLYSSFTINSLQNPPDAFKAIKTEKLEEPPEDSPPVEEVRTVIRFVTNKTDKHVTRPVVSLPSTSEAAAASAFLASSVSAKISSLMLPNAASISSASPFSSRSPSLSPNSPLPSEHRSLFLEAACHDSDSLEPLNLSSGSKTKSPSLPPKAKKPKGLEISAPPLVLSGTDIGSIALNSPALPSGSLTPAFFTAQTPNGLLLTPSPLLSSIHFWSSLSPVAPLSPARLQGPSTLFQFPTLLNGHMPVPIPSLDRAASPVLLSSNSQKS
# How it was run: as §1
# FEV = target: T7, FEV (Homo sapiens, UniProt Q99581 1-238); details: protein: recombinant; tags: N-terminal GST; dsDNA, one strand shown
# T7 sequence: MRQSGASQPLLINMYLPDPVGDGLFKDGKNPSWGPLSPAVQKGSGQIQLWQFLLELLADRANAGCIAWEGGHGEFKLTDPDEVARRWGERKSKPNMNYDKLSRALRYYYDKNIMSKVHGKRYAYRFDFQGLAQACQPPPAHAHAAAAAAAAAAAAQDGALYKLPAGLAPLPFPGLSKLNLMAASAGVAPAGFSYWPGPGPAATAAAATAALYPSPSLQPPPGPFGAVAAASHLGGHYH
# How it was run: as §1
# ETV5 = ETV5 (Homo sapiens, UniProt P41161 1-510); details: protein: recombinant; tags: N-terminal GST; dsDNA, one strand shown
# How it was run: as §1
# HSF1 = HSF1 (Homo sapiens, UniProt Q00613 1-529); details: protein: recombinant; tags: N-terminal GST; chain copies: 3; dsDNA, one strand shown
# How it was run: as §1
# SPIC = target: T8, SPIC (Homo sapiens, UniProt Q8N5J4 1-248); details: protein: recombinant; tags: N-terminal GST; dsDNA, one strand shown
# T8 sequence: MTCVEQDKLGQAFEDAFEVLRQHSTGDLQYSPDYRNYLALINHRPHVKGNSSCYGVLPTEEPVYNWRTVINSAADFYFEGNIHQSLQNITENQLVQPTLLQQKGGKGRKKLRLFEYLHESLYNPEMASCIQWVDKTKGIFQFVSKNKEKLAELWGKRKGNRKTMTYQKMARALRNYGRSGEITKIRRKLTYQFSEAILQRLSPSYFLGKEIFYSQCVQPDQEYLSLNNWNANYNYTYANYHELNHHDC
# How it was run: as §1
# ELF4 = ELF4 (Homo sapiens, UniProt Q99607 1-663); details: protein: recombinant; tags: N-terminal GST; dsDNA, one strand shown
# How it was run: as §1
# ELK4 = target: T9, ELK4 (Homo sapiens, UniProt P28324-2 1-405); details: protein: recombinant; tags: N-terminal GST; dsDNA, one strand shown
# T9 sequence: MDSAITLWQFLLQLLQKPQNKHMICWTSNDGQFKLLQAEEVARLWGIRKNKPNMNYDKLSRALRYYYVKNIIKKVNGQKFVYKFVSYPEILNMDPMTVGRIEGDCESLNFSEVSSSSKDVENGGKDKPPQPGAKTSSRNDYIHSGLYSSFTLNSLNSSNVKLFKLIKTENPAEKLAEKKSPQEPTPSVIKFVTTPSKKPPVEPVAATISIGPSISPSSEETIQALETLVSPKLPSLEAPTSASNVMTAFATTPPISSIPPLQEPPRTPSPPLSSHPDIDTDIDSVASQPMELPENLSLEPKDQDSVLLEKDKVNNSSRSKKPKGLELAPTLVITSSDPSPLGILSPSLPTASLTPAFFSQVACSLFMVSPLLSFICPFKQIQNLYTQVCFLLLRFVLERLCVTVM
# How it was run: as §1
# ETV2 = target: T10, ETV2 (Homo sapiens, UniProt O00321 1-342); details: protein: recombinant; tags: N-terminal GST; dsDNA, one strand shown
# T10 sequence: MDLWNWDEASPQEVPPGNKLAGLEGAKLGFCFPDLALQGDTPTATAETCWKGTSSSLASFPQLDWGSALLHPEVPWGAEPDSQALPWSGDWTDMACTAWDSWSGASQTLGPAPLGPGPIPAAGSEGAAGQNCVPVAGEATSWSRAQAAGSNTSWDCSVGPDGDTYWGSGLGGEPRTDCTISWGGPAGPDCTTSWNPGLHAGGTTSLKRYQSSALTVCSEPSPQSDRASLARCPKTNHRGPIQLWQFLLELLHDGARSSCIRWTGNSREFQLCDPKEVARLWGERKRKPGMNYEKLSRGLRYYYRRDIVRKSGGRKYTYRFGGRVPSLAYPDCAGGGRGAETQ
# How it was run: as §1
# ELF3 = target: T11, ELF3 (Homo sapiens, UniProt P78545 1-371); details: protein: recombinant; tags: N-terminal GST; dsDNA, one strand shown
# T11 sequence: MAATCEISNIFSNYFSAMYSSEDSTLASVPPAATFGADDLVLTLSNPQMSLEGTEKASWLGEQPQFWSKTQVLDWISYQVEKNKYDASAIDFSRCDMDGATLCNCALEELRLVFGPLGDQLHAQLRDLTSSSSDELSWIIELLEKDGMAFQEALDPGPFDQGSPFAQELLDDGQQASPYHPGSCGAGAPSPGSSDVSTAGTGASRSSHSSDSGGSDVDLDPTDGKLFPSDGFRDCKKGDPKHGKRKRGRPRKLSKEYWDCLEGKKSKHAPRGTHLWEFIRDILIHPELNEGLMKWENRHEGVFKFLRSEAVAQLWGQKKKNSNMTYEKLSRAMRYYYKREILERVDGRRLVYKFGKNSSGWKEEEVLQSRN
# How it was run: as §1
# CRX = CRX (Homo sapiens, UniProt O43186 1-299); details: protein: recombinant; tags: N-terminal GST; dsDNA, one strand shown
# How it was run: as §1
# ETV1 = ETV1 (Homo sapiens, UniProt P50549 1-477); details: protein: recombinant; tags: N-terminal GST; dsDNA, one strand shown
# How it was run: as §1
# Chain of ETV5 (P41161 whole entry): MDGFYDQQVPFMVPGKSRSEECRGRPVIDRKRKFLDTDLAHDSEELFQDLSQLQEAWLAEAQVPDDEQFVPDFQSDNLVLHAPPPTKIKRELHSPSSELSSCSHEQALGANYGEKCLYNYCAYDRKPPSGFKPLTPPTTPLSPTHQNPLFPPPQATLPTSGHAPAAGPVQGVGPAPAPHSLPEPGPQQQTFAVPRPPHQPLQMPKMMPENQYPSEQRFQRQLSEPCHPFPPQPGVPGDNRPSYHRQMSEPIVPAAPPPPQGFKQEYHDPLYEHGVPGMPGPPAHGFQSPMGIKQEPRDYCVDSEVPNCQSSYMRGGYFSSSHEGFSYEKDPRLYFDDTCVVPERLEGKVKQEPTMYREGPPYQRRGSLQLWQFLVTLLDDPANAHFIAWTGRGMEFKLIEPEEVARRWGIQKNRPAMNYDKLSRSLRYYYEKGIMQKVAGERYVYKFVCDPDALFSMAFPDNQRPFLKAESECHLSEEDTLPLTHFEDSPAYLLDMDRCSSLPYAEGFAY
# Chain of ELF1 (P32519 whole entry): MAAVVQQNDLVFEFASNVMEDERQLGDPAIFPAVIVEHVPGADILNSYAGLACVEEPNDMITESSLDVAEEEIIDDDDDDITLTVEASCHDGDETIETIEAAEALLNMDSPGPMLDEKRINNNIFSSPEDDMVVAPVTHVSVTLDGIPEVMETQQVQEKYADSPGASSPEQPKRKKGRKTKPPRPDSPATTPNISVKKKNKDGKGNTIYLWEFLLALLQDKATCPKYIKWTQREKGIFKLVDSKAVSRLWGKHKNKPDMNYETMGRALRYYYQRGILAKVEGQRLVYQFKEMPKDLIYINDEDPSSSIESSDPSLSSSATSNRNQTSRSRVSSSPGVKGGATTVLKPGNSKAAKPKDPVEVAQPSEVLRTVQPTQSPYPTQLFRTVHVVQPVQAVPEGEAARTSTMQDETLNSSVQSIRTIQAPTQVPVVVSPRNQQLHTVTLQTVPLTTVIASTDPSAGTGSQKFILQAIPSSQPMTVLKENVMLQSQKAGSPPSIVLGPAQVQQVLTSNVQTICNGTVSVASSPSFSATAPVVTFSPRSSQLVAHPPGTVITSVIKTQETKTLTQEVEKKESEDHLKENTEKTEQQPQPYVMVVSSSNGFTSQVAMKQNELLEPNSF
# Chain of HSF1 (Q00613 whole entry): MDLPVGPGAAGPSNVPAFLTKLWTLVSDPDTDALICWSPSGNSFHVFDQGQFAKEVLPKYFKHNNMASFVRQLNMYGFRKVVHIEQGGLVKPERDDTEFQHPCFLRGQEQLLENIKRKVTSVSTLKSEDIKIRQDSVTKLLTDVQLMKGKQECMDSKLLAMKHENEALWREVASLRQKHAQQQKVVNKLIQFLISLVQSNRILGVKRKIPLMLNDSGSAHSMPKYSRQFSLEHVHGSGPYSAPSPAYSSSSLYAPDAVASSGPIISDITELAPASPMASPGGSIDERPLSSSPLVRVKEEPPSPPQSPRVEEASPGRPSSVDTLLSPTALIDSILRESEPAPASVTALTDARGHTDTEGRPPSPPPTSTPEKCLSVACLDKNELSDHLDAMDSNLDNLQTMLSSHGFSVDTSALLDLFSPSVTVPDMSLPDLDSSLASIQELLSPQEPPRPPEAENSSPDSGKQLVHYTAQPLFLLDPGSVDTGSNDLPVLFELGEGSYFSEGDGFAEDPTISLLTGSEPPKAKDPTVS
# Chain of ETV1 (P50549 whole entry): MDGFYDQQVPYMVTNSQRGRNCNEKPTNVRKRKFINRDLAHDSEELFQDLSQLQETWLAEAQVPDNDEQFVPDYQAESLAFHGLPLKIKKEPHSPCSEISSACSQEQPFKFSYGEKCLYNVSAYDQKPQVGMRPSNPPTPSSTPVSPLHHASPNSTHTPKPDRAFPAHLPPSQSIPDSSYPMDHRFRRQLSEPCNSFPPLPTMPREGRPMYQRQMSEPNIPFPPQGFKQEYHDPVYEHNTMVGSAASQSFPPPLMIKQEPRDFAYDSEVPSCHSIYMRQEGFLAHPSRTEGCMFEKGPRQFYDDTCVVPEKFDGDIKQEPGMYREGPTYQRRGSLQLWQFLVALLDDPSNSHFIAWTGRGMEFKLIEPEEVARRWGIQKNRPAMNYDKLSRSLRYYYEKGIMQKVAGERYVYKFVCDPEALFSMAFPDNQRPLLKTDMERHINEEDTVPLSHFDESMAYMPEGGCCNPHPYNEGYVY
# Chain of CRX (O43186 whole entry): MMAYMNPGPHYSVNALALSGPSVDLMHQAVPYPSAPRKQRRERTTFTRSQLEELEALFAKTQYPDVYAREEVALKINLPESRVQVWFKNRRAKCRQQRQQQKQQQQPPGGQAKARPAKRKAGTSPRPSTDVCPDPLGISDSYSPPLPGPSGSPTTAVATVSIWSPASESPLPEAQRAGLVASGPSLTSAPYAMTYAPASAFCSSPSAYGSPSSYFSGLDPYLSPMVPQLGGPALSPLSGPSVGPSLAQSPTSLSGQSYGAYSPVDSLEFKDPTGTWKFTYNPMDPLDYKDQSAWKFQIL
# Chain of SPIB (Q01892 whole entry): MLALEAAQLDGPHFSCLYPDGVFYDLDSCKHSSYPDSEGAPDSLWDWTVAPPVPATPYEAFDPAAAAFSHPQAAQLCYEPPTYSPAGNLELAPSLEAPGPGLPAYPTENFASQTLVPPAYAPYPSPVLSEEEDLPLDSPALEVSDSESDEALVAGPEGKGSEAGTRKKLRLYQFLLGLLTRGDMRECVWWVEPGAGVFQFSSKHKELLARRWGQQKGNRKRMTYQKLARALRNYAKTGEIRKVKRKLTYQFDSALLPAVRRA
# Chain of ELF4 (Q99607 whole entry): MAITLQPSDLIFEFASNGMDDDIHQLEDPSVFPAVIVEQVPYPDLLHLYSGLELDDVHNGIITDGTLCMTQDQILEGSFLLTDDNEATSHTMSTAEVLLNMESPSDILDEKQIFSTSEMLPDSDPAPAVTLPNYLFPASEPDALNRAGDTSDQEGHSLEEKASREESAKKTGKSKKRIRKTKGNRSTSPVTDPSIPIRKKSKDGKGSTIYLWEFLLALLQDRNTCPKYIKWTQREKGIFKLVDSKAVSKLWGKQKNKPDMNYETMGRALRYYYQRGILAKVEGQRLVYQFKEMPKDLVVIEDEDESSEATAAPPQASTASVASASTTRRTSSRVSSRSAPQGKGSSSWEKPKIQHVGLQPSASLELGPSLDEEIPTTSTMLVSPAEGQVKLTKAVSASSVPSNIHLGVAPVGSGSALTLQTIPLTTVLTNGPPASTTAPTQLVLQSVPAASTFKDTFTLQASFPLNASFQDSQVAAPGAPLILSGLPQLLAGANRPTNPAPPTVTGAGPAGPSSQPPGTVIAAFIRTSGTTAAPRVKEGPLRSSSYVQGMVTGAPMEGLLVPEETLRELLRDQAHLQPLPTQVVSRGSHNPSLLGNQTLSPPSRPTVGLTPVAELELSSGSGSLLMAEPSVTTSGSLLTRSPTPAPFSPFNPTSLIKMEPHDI
sequence,measurement,setting,value
CTTGCT,binding signal,FLI1,"1.51 fold enrichment (6-mer frequency, TF over GST control)"
same,binding signal,ELK1,"1.35 fold enrichment (6-mer frequency, TF over GST control)"
same,binding signal,GABPA,"1.38 fold enrichment (6-mer frequency, TF over GST control)"
same,binding signal,ERG,"1.21 fold enrichment (6-mer frequency, TF over GST control)"
same,binding signal,ELF1,"1.33 fold enrichment (6-mer frequency, TF over GST control)"
same,binding signal,EHF,"1.25 fold enrichment (6-mer frequency, TF over GST control)"
same,binding signal,SPI1,"1.44 fold enrichment (6-mer frequency, TF over GST control)"
same,binding signal,SPIB,"1.34 fold enrichment (6-mer frequency, TF over GST control)"
same,binding signal,ELK3,"1.25 fold enrichment (6-mer frequency, TF over GST control)"
same,binding signal,FEV,"1.25 fold enrichment (6-mer frequency, TF over GST control)"
same,binding signal,ETV5,"1.39 fold enrichment (6-mer frequency, TF over GST control)"
same,binding signal,HSF1,"1.24 fold enrichment (6-mer frequency, TF over GST control)"
same,binding signal,SPIC,"1.52 fold enrichment (6-mer frequency, TF over GST control)"
same,binding signal,ELF4,"1.35 fold enrichment (6-mer frequency, TF over GST control)"
same,binding signal,ELK4,"1.34 fold enrichment (6-mer frequency, TF over GST control)"
same,binding signal,ETV2,"1.58 fold enrichment (6-mer frequency, TF over GST control)"
same,binding signal,ELF3,"1.52 fold enrichment (6-mer frequency, TF over GST control)"
same,binding signal,CRX,"1.18 fold enrichment (6-mer frequency, TF over GST control)"
same,binding signal,ETV1,"1.36 fold enrichment (6-mer frequency, TF over GST control)"
